# According to the supplement of paper PMC12282887:
# ± gives the standard deviation of the averaged measurements.
# Tests used:
# Test in all cases: promoter activity interaction Z-score (Lux/OD deviation from empty-vector control); higher = stronger promoter induction by the compound
# [1] = system: E. coli BW25113 acrABp lux reporter
# Outline: (§1)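 Four 1:2 dilutions of each compound were tested in biological duplicates on E. coli BW25113 carrying low-copy luxCDABE promoter reporters, either wild type or deleted for one of three genes. Cultures of 40 µl LB Lennox in 384-well plates were kept at 37°C and read for OD600 and luminescence every 30 min for 12 h. Integration windows were 0–8 h for wild type and 1–9 h for deletion strains, and wells under 10% of the median growth value were discarded. The score is a Z-transformed residual of growth-normalised luminescence relative to a control fit.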
# [2] = system: E. coli BW25113 marRABp lux reporter
# Outline: as §1
# [3] = system: E. coli BW25113 micFp lux reporter
# Outline: as §1
# [4] = system: E. coli BW25113 ompFp lux reporter
# Outline: as §1
# [5] = system: E. coli BW25113 robp lux reporter
# Outline: as §1
# [6] = system: E. coli BW25113 soxSp lux reporter
# Outline: as §1
# [7] = system: E. coli BW25113 tolCp lux reporter
# Outline: as §1
# [8] = 40.6 µg/ml, genetic background: wild type
# [9] = 40.6 µg/ml, genetic background: ΔmarA
# [10] = 40.6 µg/ml, genetic background: Δrob
# [11] = 40.6 µg/ml, genetic background: ΔsoxS
# [12] = 81.1 µg/ml, genetic background: wild type
# [13] = 81.1 µg/ml, genetic background: ΔmarA
# [14] = 81.1 µg/ml, genetic background: Δrob
# [15] = 81.1 µg/ml, genetic background: ΔsoxS
# [16] = 162.2 µg/ml, genetic background: wild type
# [17] = 162.2 µg/ml, genetic background: ΔmarA
# [18] = 162.2 µg/ml, genetic background: Δrob
# [19] = 162.2 µg/ml, genetic background: ΔsoxS
# [20] = 324.4 µg/ml, genetic background: wild type
# [21] = 324.4 µg/ml, genetic background: ΔmarA
# [22] = 324.4 µg/ml, genetic background: Δrob
# [23] = 324.4 µg/ml, genetic background: ΔsoxS
compound,measurement,setting,value
C=C[C@H]1CN2CC[C@H]1C[C@H]2[C@H](O)c1ccnc2ccc(OC)cc12 [Quinine],promoter activity interaction Z-score,[1]; [8],-0.0276 ± 0.14
same,promoter activity interaction Z-score,[1]; [9],0.379 ± 1.7
same,promoter activity interaction Z-score,[1]; [10],-0.214 ± 0.025
same,promoter activity interaction Z-score,[1]; [11],-0.207 ± 0.36
same,promoter activity interaction Z-score,[1]; [12],-0.0617 ± 0.23
same,promoter activity interaction Z-score,[1]; [13],0.66 ± 0.57
same,promoter activity interaction Z-score,[1]; [14],-0.0693 ± 0.15
same,promoter activity interaction Z-score,[1]; [15],0.146 ± 0.074
same,promoter activity interaction Z-score,[1]; [16],-0.321 ± 0.19
same,promoter activity interaction Z-score,[1]; [17],-0.122 ± 1
same,promoter activity interaction Z-score,[1]; [18],0.00483 ± 0.12
same,promoter activity interaction Z-score,[1]; [19],-0.386 ± 0.088
same,promoter activity interaction Z-score,[1]; [20],-0.269 ± 0.44
same,promoter activity interaction Z-score,[1]; [21],-0.173 ± 0.094
same,promoter activity interaction Z-score,[1]; [22],0.046 ± 0.023
same,promoter activity interaction Z-score,[1]; [23],-0.181 ± 0.2
same,promoter activity interaction Z-score,[2]; [8],0.0904 ± 0.38
same,promoter activity interaction Z-score,[2]; [9],-0.307 ± 0.24
same,promoter activity interaction Z-score,[2]; [10],-0.00554 ± 0.082
same,promoter activity interaction Z-score,[2]; [11],-0.106 ± 0.073
same,promoter activity interaction Z-score,[2]; [12],-0.119 ± 0.029
same,promoter activity interaction Z-score,[2]; [13],0.197 ± 0.19
same,promoter activity interaction Z-score,[2]; [14],-0.0844 ± 0.1
same,promoter activity interaction Z-score,[2]; [15],0.0817 ± 0.18
same,promoter activity interaction Z-score,[2]; [16],-0.16 ± 0.05
same,promoter activity interaction Z-score,[2]; [17],0.254 ± 0.062
same,promoter activity interaction Z-score,[2]; [18],-0.151 ± 0.3
same,promoter activity interaction Z-score,[2]; [19],-0.0309 ± 0.098
same,promoter activity interaction Z-score,[2]; [20],1.1 ± 0.12
same,promoter activity interaction Z-score,[2]; [21],1.18 ± 0.12
same,promoter activity interaction Z-score,[2]; [22],-0.164 ± 0.17
same,promoter activity interaction Z-score,[2]; [23],0.579 ± 0.51
same,promoter activity interaction Z-score,[3]; [8],0.322 ± 0.35
same,promoter activity interaction Z-score,[3]; [9],0.0116 ± 0.1
same,promoter activity interaction Z-score,[3]; [10],-0.133 ± 0.038
same,promoter activity interaction Z-score,[3]; [11],-0.0747 ± 0.16
same,promoter activity interaction Z-score,[3]; [12],0.106 ± 0.04
same,promoter activity interaction Z-score,[3]; [13],0.118 ± 0.17
same,promoter activity interaction Z-score,[3]; [14],-0.0678 ± 0.18
same,promoter activity interaction Z-score,[3]; [15],0.253 ± 0.078
same,promoter activity interaction Z-score,[3]; [16],0.0719 ± 0.29
same,promoter activity interaction Z-score,[3]; [17],0.23 ± 0.0035
same,promoter activity interaction Z-score,[3]; [18],0.137 ± 0.068
same,promoter activity interaction Z-score,[3]; [19],0.356 ± 0.086
same,promoter activity interaction Z-score,[3]; [20],0.7474 ± 0.0019
same,promoter activity interaction Z-score,[3]; [21],0.582 ± 0.025
same,promoter activity interaction Z-score,[3]; [22],0.201 ± 0.17
same,promoter activity interaction Z-score,[3]; [23],1.13 ± 0.047
same,promoter activity interaction Z-score,[4]; [8],0.0547 ± 0.22
same,promoter activity interaction Z-score,[4]; [9],-0.33 ± 0.1
same,promoter activity interaction Z-score,[4]; [10],-0.566 ± 0.33
same,promoter activity interaction Z-score,[4]; [11],0.39 ± 0.047
same,promoter activity interaction Z-score,[4]; [12],-0.0322 ± 0.074
same,promoter activity interaction Z-score,[4]; [13],0.401 ± 0.48
same,promoter activity interaction Z-score,[4]; [14],0.0636 ± 0.022
same,promoter activity interaction Z-score,[4]; [15],0.369 ± 0.07
same,promoter activity interaction Z-score,[4]; [16],-0.435 ± 0.35
same,promoter activity interaction Z-score,[4]; [17],-0.0896 ± 0.32
same,promoter activity interaction Z-score,[4]; [18],0.318 ± 0.14
same,promoter activity interaction Z-score,[4]; [19],-0.194 ± 0.092
same,promoter activity interaction Z-score,[4]; [20],-0.15 ± 0.097
same,promoter activity interaction Z-score,[4]; [21],0.352 ± 0.51
same,promoter activity interaction Z-score,[4]; [22],-0.0516 ± 0.19
same,promoter activity interaction Z-score,[4]; [23],-0.0712 ± 0.12
same,promoter activity interaction Z-score,[5]; [8],0.233 ± 0.19
same,promoter activity interaction Z-score,[5]; [9],-0.32 ± 0.61
same,promoter activity interaction Z-score,[5]; [10],-0.0483 ± 0.15
same,promoter activity interaction Z-score,[5]; [11],0.121 ± 0.51
same,promoter activity interaction Z-score,[5]; [12],-0.103 ± 0.11
same,promoter activity interaction Z-score,[5]; [13],0.432 ± 0.065
same,promoter activity interaction Z-score,[5]; [14],0.674 ± 0.12
same,promoter activity interaction Z-score,[5]; [15],0.933 ± 0.31
same,promoter activity interaction Z-score,[5]; [16],-0.361 ± 0.36
same,promoter activity interaction Z-score,[5]; [17],0.246 ± 0.82
same,promoter activity interaction Z-score,[5]; [18],0.504 ± 0.18
same,promoter activity interaction Z-score,[5]; [19],0.352 ± 0.57
same,promoter activity interaction Z-score,[5]; [20],-0.236 ± 0.25
same,promoter activity interaction Z-score,[5]; [21],0.371 ± 0.84
same,promoter activity interaction Z-score,[5]; [22],0.206 ± 0.3
same,promoter activity interaction Z-score,[5]; [23],-0.277 ± 1.1
same,promoter activity interaction Z-score,[6]; [8],-0.2102 ± 0.00085
same,promoter activity interaction Z-score,[6]; [9],-0.278 ± 0.015
same,promoter activity interaction Z-score,[6]; [10],-0.273 ± 0.13
same,promoter activity interaction Z-score,[6]; [11],-0.121 ± 0.17
same,promoter activity interaction Z-score,[6]; [12],-0.286 ± 0.043
same,promoter activity interaction Z-score,[6]; [13],-0.134 ± 0.031
same,promoter activity interaction Z-score,[6]; [14],-0.188 ± 0.032
same,promoter activity interaction Z-score,[6]; [15],-0.041 ± 0.2
same,promoter activity interaction Z-score,[6]; [16],-0.297 ± 0.031
same,promoter activity interaction Z-score,[6]; [17],-0.177 ± 0.0058
same,promoter activity interaction Z-score,[6]; [18],0.0402 ± 0.16
same,promoter activity interaction Z-score,[6]; [19],-0.15 ± 0.37
same,promoter activity interaction Z-score,[6]; [20],-0.241 ± 0.021
same,promoter activity interaction Z-score,[6]; [21],-0.171 ± 0.066
same,promoter activity interaction Z-score,[6]; [22],-0.243 ± 0.11
same,promoter activity interaction Z-score,[6]; [23],-0.272 ± 0.35
same,promoter activity interaction Z-score,[7]; [8],-0.906 ± 1
same,promoter activity interaction Z-score,[7]; [9],-0.418 ± 0.34
same,promoter activity interaction Z-score,[7]; [10],0.214 ± 1.5
same,promoter activity interaction Z-score,[7]; [11],-0.701 ± 0.52
same,promoter activity interaction Z-score,[7]; [12],-0.18 ± 0.28
same,promoter activity interaction Z-score,[7]; [13],0.28 ± 0.4
same,promoter activity interaction Z-score,[7]; [14],-0.738 ± 0.76
same,promoter activity interaction Z-score,[7]; [15],-0.512 ± 0.23
same,promoter activity interaction Z-score,[7]; [16],-0.157 ± 0.39
same,promoter activity interaction Z-score,[7]; [17],0.0619 ± 0.15
same,promoter activity interaction Z-score,[7]; [18],-0.0757 ± 0.051
same,promoter activity interaction Z-score,[7]; [19],-0.611 ± 1.3
same,promoter activity interaction Z-score,[7]; [20],-0.913 ± 0.14
same,promoter activity interaction Z-score,[7]; [21],0.586 ± 1.1
same,promoter activity interaction Z-score,[7]; [22],-0.0963 ± 1.2
same,promoter activity interaction Z-score,[7]; [23],0.127 ± 0.016
